Where “and” joins values, the source holds several entries; their conditions need not be identical. Equal entries are not always repeated. Among all 350,000 compounds or so, about 1,300 (0.37%) were called active. Only a selection was taken, and actives are over-represented in it overall. A number with no mark means an inactive call.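 How the source made its calls: active means mean added fluorescence quench of at least 8% versus neutral control, with both replicates also reaching 8%; inconclusive means only one of the mean or replicate conditions met; inactive means mean below 8% and not both replicates reaching 8%.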

A short description of the assay: F508del CFTR correction, initial screen, CFBE line, single point (AID 720511).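 Further: cells transiently co-express mutant CFTR-F508del with the halide-sensitive YFP; corrector assay measuring rescue of mutant channel to the surface after 24 h compound exposure.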 The conditions noted are these: CFBE cells, YFP halide quenching, at 7.58 µM, stronger effect = higher value, % fluorescence drop versus neutral controls, stimulated with forskolin plus potentiator P3.
As for `CN(c1ccc(O)cc1)c1nc(-c2cccnc2)cs1`, the activity (quench increase) is 3.59%.

With `O=C1c2cccc3c([N+](=O)[O-])ccc(c23)C(=O)N1CC1CCCO1` (configuration not stated), the activity (quench increase) was 0.491%.

On to `CCCN1[C@H](C(=O)N2CCOCC2)[C@@H](CO)[C@@H]2Cn3c(ccc(/C=C/c4ccccc4)c3=O)[C@@H]21`, for which the activity (quench increase) was 9.23% (active).

Turning to `S=c1[nH]nc(-c2ccc(Cl)cc2)n1CC1CCCO1` (configuration not stated), the activity (quench increase) was -0.339%.

Regarding `C[C@@H]1CN([C@H](C)CO)C(=O)Cc2cc(NC(=O)NC3CCCCC3)ccc2O[C@H]1CN(C)S(C)(=O)=O`, the activity (quench increase) was 0.525% and 3.05%.

Consider `COc1ccc(S(=O)(=O)Nc2ccc3c(c2)C(=O)N([C@@H](C)CO)C[C@@H](C)[C@H](CN(C)C(=O)Nc2ccc(C(F)(F)F)cc2)OCCCC[C@@H](C)O3)cc1`, for which the activity (quench increase) is -1.09%.

Take `CNC[C@H]1Oc2ccc(NC(=O)Nc3ccc(F)cc3)cc2C(=O)N([C@@H](C)CO)C[C@@H]1C`: the activity (quench increase) was 2.71%.

Turning to `O=C(c1[nH]ncc1-c1ccc(Cl)cc1)C1CO1` (configuration not stated), the activity (quench increase) was 9.82% (active).

`COCC(=O)Nc1ccc2c(c1)OC[C@@H](C)N(C(=O)c1ccncc1)C[C@@H](C)[C@@H](OC)CN(C)C2=O`: the activity (quench increase) is -2.81%.

As to `C[C@@H]1CN([C@H](C)CO)C(=O)c2cc(NS(=O)(=O)c3ccc(Cl)cc3)ccc2O[C@@H]1CN(C)CC1CCCCC1`, the activity (quench increase) is -0.515%.

In the case of `CC1(C(=O)NCc2ccc(F)c(F)c2)Cc2c(-c3ccc4c(c3)OCO4)ccnc2O1` (configuration not stated), the activity (quench increase) was 0.827%.

Turning to `CCC(=O)N1CC2(CN(Cc3cccnc3)C2)c2c(n(C)c3cc(OC)ccc23)[C@@H]1CO`, the activity (quench increase) is -0.0075%.

On to `Cc1cccc(NS(=O)(=O)c2ccc(-c3cnc(C4CC4)o3)cc2)c1`, for which the activity (quench increase) is 10% (active).

Regarding `Cc1cc2oc(=O)cc(-c3ccccc3)c2c(C)c1-c1ccc(OC(F)(F)F)cc1`, the activity (quench increase) was 1.07%.

In the case of `CCOc1c2ccc(C(=O)NCc3ccc(OC(F)(F)F)cc3)cc2nn1C`, the activity (quench increase) is 0.909%.

As to `COCC(=O)N1CC[C@H]2[C@H](CO)Nc3ccc(-c4ccc(C(=O)N(C)C)cc4)cc3[C@H]21`, the activity (quench increase) was -0.359%.

With `COc1ccccc1-c1cc(NC(C)=O)c2ncc(-c3ccc(F)cc3)n2c1`, the activity (quench increase) was 3.05%.

For `COc1ccc(/C=C2\N=C3CCCN3C2=O)cc1`, the activity (quench increase) is -1.7%.

For `Cc1noc(C)c1S(=O)(=O)N(C)C[C@H]1Oc2c(NC(=O)c3cnccn3)cccc2C(=O)N([C@H](C)CO)C[C@H]1C`, the activity (quench increase) was -0.706%.

As for `COc1ccc(NC(=O)C2(C)Cc3c(-c4cccc(NC(C)=O)c4)ccnc3O2)cc1OC` (configuration not stated), the activity (quench increase) was -0.498%.

For the compound `C[C@@H]1CCCCO[C@H](CN(C)C(=O)Nc2ccc3c(c2)OCO3)[C@@H](C)CN([C@@H](C)CO)C(=O)c2cc(NC(=O)CCC(F)(F)F)ccc2O1`, the activity (quench increase) was 2.41%.

For the compound `O=C1Nc2ccccc2C1=NN=Cc1ccco1`, the activity (quench increase) is -2.93%.

Regarding `COc1ccc(CNS(=O)(=O)c2cc(-c3cc(C)no3)ccc2C(C)C)cc1`, the activity (quench increase) is 10.7% (active).

In the case of `CCS(=O)(=O)N1CC(=O)N2[C@H](CO)[C@@H](c3ccc(C#Cc4cccc(F)c4)cc3)[C@@H]2C1`, the activity (quench increase) was 7.13%.

As to `O=C(COC(=O)c1ccc(F)cc1)NCC1COc2ccccc2O1` (configuration not stated), the activity (quench increase) is -0.696%.

Regarding `CC(=O)Nc1ccc2nc(NC(=O)CS(=O)(=O)c3ccc(F)cc3)sc2c1`, the activity (quench increase) is 0.717%.

Take `COc1ccc2c3c(n(C)c2c1)[C@H](CO)N(S(=O)(=O)c1ccc(C)cc1)CC31CN(C(=O)c2ccccn2)C1`: the activity (quench increase) was 1.98%.

On to `COc1ccc(NC(=O)N(C)C[C@H]2OCCCC[C@@H](C)Oc3ccc(NS(=O)(=O)c4ccc(F)cc4)cc3C(=O)N([C@H](C)CO)C[C@H]2C)cc1`, for which the activity (quench increase) was 3.43%.

For the compound `Cc1ccc(S(=O)(=O)Nc2ccc3c(c2)C(=O)N([C@@H](C)CO)C[C@@H](C)[C@H](CN(C)Cc2ccc(C(=O)O)cc2)O3)cc1`, the activity (quench increase) is 5.34%.

`CC(=O)NC[C@H]1[C@@H](c2ccc(C#CC(C)C)cc2)[C@@H](CO)N1Cc1ccccn1`: the activity (quench increase) was -0.601%.

For the compound `Cc1ccccc1-c1ccc([C@H]2[C@H]3CN(S(=O)(=O)c4ccc(F)cc4)CCCCN3[C@H]2CO)cc1`, the activity (quench increase) was -0.288%.

Turning to `CCCNC(=O)N1CC2(CN(C(=O)c3cnccn3)C2)c2c([nH]c3cc(OC)ccc23)[C@@H]1CO`, the activity (quench increase) is -0.147%.

In the case of `CCCC(=O)Nc1ccc2c(c1)C(=O)N(C)C[C@@H](OC)[C@H](C)CN(C(C)=O)[C@H](C)CO2`, the activity (quench increase) was -1.19%.

In the case of `Cc1ccc(S(=O)(=O)Nc2ccc3c(c2)C(=O)N([C@@H](C)CO)C[C@@H](C)[C@H](CN(C)C(=O)NC(C)C)OCCCC[C@H](C)O3)cc1`, the activity (quench increase) is -0.752%.

With `CCN(CC)c1ccc(/C=N/NC(=O)c2cnccn2)c(O)c1`, the activity (quench increase) was 19.1% (active).

Regarding `CCS(=O)(=O)N1CCC2(CC1)CN[C@H](CO)c1c2c2ccc(OC)cc2n1C`, the activity (quench increase) is 0.371%.

For `C[C@H](CO)N1C[C@H](C)[C@@H](CN(C)S(=O)(=O)c2ccccc2)Oc2ncc(-c3ccncc3)cc2C1=O`, the activity (quench increase) is 0.7%.

As to `CCC1CCC2(CC1)NC(=O)N(CC(=O)Nc1ccc(OC)cc1)C2=O` (configuration not stated), the activity (quench increase) is 4.71%.

As for `C[C@@H](O)C#Cc1ccc([C@@H]2[C@H]3CN(S(=O)(=O)c4ccccc4)CCCCN3[C@H]2CO)cc1`, the activity (quench increase) was 1.07%.

As to `CN1C(=O)c2cccc3c(N)ccc(c23)C1=O`, the activity (quench increase) was 23.7% (active).

With `CCOC(=O)Cc1ncccc1C(=O)Nc1ccc(OC(F)(F)F)cc1`, the activity (quench increase) was -3.45%.

For the compound `CO[C@@H](CN(C)S(=O)(=O)c1ccccc1)[C@H](C)CN(Cc1ccccc1Cl)[C@H](C)CO`, the activity (quench increase) was -3.7%.

With `COc1ccc(NC(=O)C/C(C)=N/NC(=O)c2cnccn2)cc1Cl`, the activity (quench increase) is 0.245%.

`CCC(=O)N(C)C[C@H]1Oc2cc(C#CC3CC3)ccc2S(=O)(=O)N([C@@H](C)CO)C[C@@H]1C`: the activity (quench increase) was -0.535%.

Regarding `CN(C)CCNC(=O)c1ccc(Cl)c2cc3ccccc3nc12`, the activity (quench increase) is 12.3% (active).

Regarding `COc1ccc(CNS(=O)(=O)c2ccc(-c3cnc(C4CC4)o3)cc2)cc1`, the activity (quench increase) was -1.13%.

Consider `COc1ccccc1C#Cc1ccc([C@@H]2[C@@H](CO)N(C(=O)C3CC3)[C@H]2C#N)cc1`, for which the activity (quench increase) is 2.81%.

With `Cc1c(C(=O)NC(C)C2CC3CCC2C3)cccc1[N+](=O)[O-]` (configuration not stated), the activity (quench increase) was -0.675%.

`CC(C)NC(=O)N(C)C[C@H]1Oc2ccc(NC(=O)Cn3cnnn3)cc2CC(=O)N([C@H](C)CO)C[C@H]1C`: the activity (quench increase) was -1.17%.

With `Clc1ccc(Nc2ccc3ccccc3n2)cc1`, the activity (quench increase) is 9.55% (active).

Turning to `Oc1ccc2ccccc2c1N=Nc1nccs1`, the activity (quench increase) was 13.5% (active).

Regarding `COc1ccc2c3c([nH]c2c1)[C@H](CO)N(C(=O)C1CCOCC1)CC31CN(S(C)(=O)=O)C1`, the activity (quench increase) is -0.365%.

Take `Cc1ccc(S(=O)(=O)N2C[C@H](O)COC[C@H]3O[C@H](CC(=O)N[C@H]4CCN(Cc5ccccc5)C4)CC[C@@H]32)cc1`: the activity (quench increase) was 0.736%.

With `COc1ccccc1-c1cc2nc(NCc3cccc(Cl)c3)ccn2n1`, the activity (quench increase) is 0.85%.

Regarding `COc1ccc(-c2cn(CC[C@@H]3CC[C@@H](NS(=O)(=O)c4ccccc4C)[C@H](CO)O3)nn2)cc1`, the activity (quench increase) is 2.94%.

Turning to `COc1cc(OC)c2c(-c3cccc(-c4cccc(N)c4)c3)cc(=O)oc2c1`, the activity (quench increase) was 8.2% (active).

Turning to `COc1ccc(-c2c(C)cc3oc(=O)cc(-c4ccccc4)c3c2C)cc1OC`, the activity (quench increase) was 9.4% (active).

Take `O=C(C1CCOCC1)N1CC(=O)N2[C@H](CO)[C@@H](c3ccc(C#CC4CCCC4)cc3)[C@H]2C1`: the activity (quench increase) is -0.867%.

Take `O=C(Nc1ccc(OC(F)(F)F)cc1)c1ccc2c(c1)no[n+]2[O-]`: the activity (quench increase) is 14.5% (active).

Turning to `COc1ccccc1CCNC(=O)C(=O)NCCC1CCCCN1S(=O)(=O)c1cccs1` (configuration not stated), the activity (quench increase) is 0.824%.

As for `Cc1cccc(N(C)C(=O)c2cc3c(=O)[nH]c4ccc(C)cc4c3s2)c1`, the activity (quench increase) was 15.5% (active).

With `C[C@@H]1CN([C@H](C)CO)C(=O)Cc2cc(NC(=O)Nc3ccccc3)ccc2O[C@@H]1CN(C)Cc1ccc(C(F)(F)F)cc1`, the activity (quench increase) was 0.116%.

Take `CCOc1ccc(-c2cc(C(=O)N/N=C/c3ccc(O)cc3)c3ccccc3n2)cc1`: the activity (quench increase) was 12.2% (active).

For the compound `O=C1CN(S(=O)(=O)Cc2ccccc2)C[C@@H]2[C@@H](c3ccc(C#Cc4cccc(F)c4)cc3)[C@@H](CO)N12`, the activity (quench increase) was 9.07% (active).

Turning to `C[C@@H]1CN([C@H](C)CO)C(=O)c2cccc(NC(=O)Nc3ccccc3)c2O[C@@H]1CN(C)C(=O)NC1CCCCC1`, the activity (quench increase) was -1.15%.

On to `C[C@@H]1CN([C@H](C)CO)C(=O)Cc2cc(NC(=O)Nc3ccccc3)ccc2O[C@H]1CN(C)Cc1ccc(Cl)c(Cl)c1`, for which the activity (quench increase) is -0.242%.

Consider `CN1C(=O)c2cc(NC(=O)c3ccccc3)ccc2OC[C@@H]2O[C@H](CC(=O)NCC3CC3)CC[C@@H]21`, for which the activity (quench increase) is -1.16%.

Regarding `Cc1noc(C)c1NC(=O)N(C)C[C@H]1OCCCC[C@@H](C)Oc2ccc(NC(=O)NC(C)C)cc2C(=O)N([C@H](C)CO)C[C@@H]1C`, the activity (quench increase) is 1.72%.

Take `C[C@@H]1CCCCO[C@@H](CN(C)S(=O)(=O)c2ccccc2)[C@H](C)CN([C@H](C)CO)C(=O)c2cc(NC(=O)Nc3ccc4c(c3)OCO4)ccc2O1`: the activity (quench increase) was 0.334%.

As for `Cn1cc(C2OC(=O)c3ccccc32)c2ccccc21` (configuration not stated), the activity (quench increase) was 1.54%.

Consider `O=C(Cn1c(NCCO)nc2ccccc21)c1ccc(Cl)cc1Cl`, for which the activity (quench increase) is 1.26%.

For `COc1cc(C#Cc2ccc3cc(CCCO)oc(=O)c3c2)cc(OC)c1`, the activity (quench increase) is 9.06% (active).

(Values after PubChem BioAssay AID720511 (Broad Institute, 2013).)
